Assay results as given in PubChem BioAssay AID2061166 (Soto Lab, Mitchell Center for Alzheimers Disease and …, 2025).
Values without a mark were called inactive.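 How the source made its calls: active means mean tau seeding fluorescence area under 1% of vehicle, meaning inhibition above a set limit; inactive means the rest.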

Target: Microtubule-associated protein tau (Homo sapiens) (UniProt P10636)
Experiment: blockers of AD brain-seeded tau fibril growth – biochemical, seed amplification, ThT fluorescence, primary screen (AID 2061166)
Conditions: Recombinant tau seeded by AD brain, ThT fluorescence AUC; at 100 µM; hits give high values

Chain of Microtubule-associated protein tau (Homo sapiens) (P10636 whole entry, looked up): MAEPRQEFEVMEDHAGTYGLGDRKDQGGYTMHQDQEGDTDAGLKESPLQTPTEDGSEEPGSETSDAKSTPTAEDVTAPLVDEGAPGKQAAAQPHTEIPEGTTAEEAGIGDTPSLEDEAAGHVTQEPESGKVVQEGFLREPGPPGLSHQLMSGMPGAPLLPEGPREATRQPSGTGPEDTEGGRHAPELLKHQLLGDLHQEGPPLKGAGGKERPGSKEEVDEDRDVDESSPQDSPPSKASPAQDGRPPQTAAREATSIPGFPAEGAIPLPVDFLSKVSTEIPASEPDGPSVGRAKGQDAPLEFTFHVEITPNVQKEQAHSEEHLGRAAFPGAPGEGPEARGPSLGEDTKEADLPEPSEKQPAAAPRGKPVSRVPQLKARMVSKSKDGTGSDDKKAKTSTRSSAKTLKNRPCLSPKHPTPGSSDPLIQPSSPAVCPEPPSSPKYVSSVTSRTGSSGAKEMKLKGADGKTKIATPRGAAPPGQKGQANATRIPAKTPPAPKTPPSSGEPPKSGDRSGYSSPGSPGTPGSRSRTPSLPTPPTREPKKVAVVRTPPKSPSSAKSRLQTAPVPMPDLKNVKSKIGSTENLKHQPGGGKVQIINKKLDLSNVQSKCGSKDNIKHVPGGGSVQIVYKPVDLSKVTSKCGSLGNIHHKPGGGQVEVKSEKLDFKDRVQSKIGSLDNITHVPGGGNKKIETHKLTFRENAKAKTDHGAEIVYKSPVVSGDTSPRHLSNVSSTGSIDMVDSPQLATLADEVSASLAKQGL

| Compound | inhibition [%] |
| --- | --- |
| CC(=O)c1c(O)c(C)c(O)c2c1OC1=CC(=O)C(C(C)=O)C(=O)C12C (configuration not stated) | 21.4 |
| CC1CCC2(OC1)OC1CC3C4CC=C5CC(O)CC(O)C5(C)C4CCC3(C)C1C2C (configuration not stated) | 13.9 |
| Cc1nc2c([nH]1)CCN(C(=O)c1ccc(NC(=O)c3ccccc3-c3ccccc3)cc1)c1ccccc1-2 | 6.08 |
| CCCCOc1ccc(CC(=O)NO)cc1 | 16.6 |
| CCN(CC)CCCC(C)Nc1c2ccc(Cl)cc2nc2ccc(OC)cc12 (configuration not stated) | 72.2 |
| CCCCN1CCCCC1C(=O)Nc1c(C)cccc1C (configuration not stated) | 7.03 |
| CC1(O)Cc2oc3cc(O)c(O)c(C(=O)O)c3c(=O)c2CO1 (configuration not stated) | 33.4 |
| COc1ccc(Cc2cnc(N)nc2N)cc1OC | 37.1 |
| C#CC1(O)CCC2C3CCC4=Cc5oncc5CC4(C)C3CCC21C (configuration not stated) | 45.1 |
| NS(=O)(=O)Cc1noc2ccccc12 | 18.2 |
| CCOC(=O)C1=C(C)NC(C)=C(C(=O)OC)C1c1cccc(Cl)c1Cl (configuration not stated) | 51.7 |
| CCN1CCN(Cc2ccc(Nc3ncc(F)c(-c4cc(F)c5nc(C)n(C(C)C)c5c4)n3)nc2)CC1 | 15.2 |
| CN(C)CCCN1c2ccccc2Sc2ccc(Cl)cc21 | 25.9 |
| Nc1cccc2c1C(=O)N(C1CCC(=O)NC1=O)C2=O (configuration not stated) | 16.4 |
| NC(=O)N1CCC(CC(=O)N2CCC(C3c4ncc(Br)cc4CCc4cc(Cl)cc(Br)c43)CC2)CC1 (configuration not stated) | 20.1 |
| CN(CCOc1ccc(CC2SC(=O)NC2=O)cc1)c1ccccn1 (configuration not stated) | -61 |

| Compound | inhibition [%] |
| --- | --- |
| OCCOCCN1CCN(C2=Nc3ccccc3Sc3ccccc32)CC1 | 22.2 |
| Nc1c2c(nc3ccccc13)CCCC2 | 20.6 |
| CCc1cc(C(N)=S)ccn1 | 40.9 |
| CCN(CC)CC#CCOC(=O)C(O)(c1ccccc1)C1CCCCC1 (configuration not stated) | -0.433 |
| CC(=O)Oc1ccccc1C(=O)O | 2.58 |
| CCCCCCCCc1ccc(CCC(N)(CO)CO)cc1 | 59.3 |
| Cc1c(N)c(=O)n(-c2ccccc2)n1C | 0.254 |
| O=C(O)c1cc(-c2ccccc2)nc2ccccc12 | 3.74 |
| COC1CC2CCC(C)C(O)(O2)C(=O)C(=O)N2CCCCC2C(=O)OC(C(C)CC2CCC(O)C(OC)C2)CC(=O)C(C)/C=C(\C)C(O)C(OC)C(=O)C(C)CC(C)/C=C/C=C/C=C/1C (configuration not stated) | 14 |
| CCC1=CC2CN(C1)Cc1c([nH]c3ccccc13)C(C(=O)OC)(c1cc3c(cc1OC)N(C)C1C(O)(C(=O)OC)C(OC(C)=O)C4(CC)C=CCN5CCC31C54)C2 (configuration not stated) | 27 |
| COc1cc(C(C)=O)ccc1OCCCN1CCC(c2noc3cc(F)ccc23)CC1 | -61.2 |
| CN(C)c1ccc(C=CC=O)cc1 | 37.8 |
| Cc1ccc(Nc2c(F)cccc2Cl)c(CC(=O)O)c1 | 11.4 |
| O=C(CCCCCCC(=O)Nc1ccccc1)NO | -65.2 |
| CCc1c2c(nc3ccc(OC(=O)N4CCC(N5CCCCC5)CC4)cc13)-c1cc3c(c(=O)n1C2)COC(=O)C3(O)CC (configuration not stated) | 46.1 |
| O=C(O)CCCc1ccccc1 | 8.12 |
